# Screens as filed in PubChem BioAssay.
# This is a sample that favours compounds with a hit; in the whole collection about 3.5% have one here.
# FBW7 act – activators of human E3 ligase FBW7; Q969H0; AlphaScreen FBW7–phospho-cyclin E peptide binding, activator screen; normalized activity (activation), % at 26.1 µM; 650,000 compounds, 0.13% hits; AID 1259310; in the data active = normalized activity above about 1.9%;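 also: purified mutant Fbw7 with reduced substrate affinity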
# MITF primary – inhibitors of human MITF; AlphaScreen MITF homodimerization, bead proximity signal; inhibition, % at 2.6 µM; 650,000 compounds, 0.91% hits; AID 1259374; in the data active = inhibition above about 50%;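 also: 0% = vehicle wells with protein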
# Target sequence (O75030 whole entry, looked up): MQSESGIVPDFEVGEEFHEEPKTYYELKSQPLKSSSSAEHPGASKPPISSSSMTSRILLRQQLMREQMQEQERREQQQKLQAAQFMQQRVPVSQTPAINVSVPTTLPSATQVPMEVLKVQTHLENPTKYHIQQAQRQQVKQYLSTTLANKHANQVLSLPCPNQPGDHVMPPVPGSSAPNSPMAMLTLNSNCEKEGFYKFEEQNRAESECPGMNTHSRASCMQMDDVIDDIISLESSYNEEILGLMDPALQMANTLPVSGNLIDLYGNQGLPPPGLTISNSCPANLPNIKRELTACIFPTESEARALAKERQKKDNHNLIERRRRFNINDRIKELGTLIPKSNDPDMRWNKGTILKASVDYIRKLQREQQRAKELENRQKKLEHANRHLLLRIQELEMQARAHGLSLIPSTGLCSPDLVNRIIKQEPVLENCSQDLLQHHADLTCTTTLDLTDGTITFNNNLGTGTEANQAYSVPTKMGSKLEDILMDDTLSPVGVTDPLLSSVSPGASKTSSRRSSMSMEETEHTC
# TEAD-YAP inh – TEAD-YAP interaction inhibition; HEK-TIYL cells, TEAD-Gal4/YAP UAS-luciferase luminescence; inhibition, % at 9.12 µM; 640,000 compounds, 1.4% hits; in the data active = inhibition above about 32%;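 also: 0% = median of test compound wells and 100% = reference inhibitor wells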
# GPR151 ag – human GPR151 activation | PathHunter beta-arrestin GPR151 cells, luminescence | activation, % at 11.2 µM | 650,000 compounds, 1% hits | AID 1508602; in the data active = activation above about 4.9%;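 also: 0% = median of compound wells and 100% = cells with positive control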
# * hit, by the source's call.
SMILES,FBW7 act,MITF primary,TEAD-YAP inh,GPR151 ag
O=C(CN1CCCC1)Nc1ccc(N2CCCCC2)cc1,0,-12,-12,-2
CCOC(=O)c1cnc2c(OC)cccc2c1NC1CCCCC1,0,5,55*,4
COCCCN1C(=O)c2[nH]nc(-c3ccccc3O)c2C1c1cccc(Br)c1 (stereo unspecified),0,10,35*,0
Cc1ccc(S(=O)(=O)N2CCCCC2CC(=O)Nc2nccs2)cc1 (stereo unspecified),0,-7,4,4
N#Cc1c(NC(=O)c2cc3ccccc3oc2=O)sc2c1CCCCCC2,0,38,7,0
O=C(Nc1ccc2[nH]ncc2c1)c1ccc(SCC(O)c2ccc(Br)cc2)cc1 (stereo unspecified),1,11,4,1
O=C(NCCNC(=O)c1ccn[nH]1)c1ccn[nH]1,0,2,5,-1
CC(=O)NC1(c2ccccc2)CCN(C(=O)C2CC2)CC1,0,-9,2,3
COCCNC(=O)CCC1CCN(C(=O)C#Cc2ccccc2)CC1,0,2,38*,2
CC(=O)N1CCOc2cc(S(=O)(=O)N3CCC(C(N)=O)CC3)c(Cl)cc21,0,4,0,1
c1ccc2c(c1)CCN(c1nc3ncnc(Nc4ccc(N5CCOCC5)cc4)c3[nH]1)C2,0,-1,53*,-2
COCC1CCCN(Cc2nc(N)c3cc(C)ccc3n2)C1 (stereo unspecified),0,-6,6,1
CCCN(C(=O)c1ccc(Cl)cc1)c1c(C)n(C)n(-c2ccccc2)c1=O,3.2*,3,-6,-1
O=C(Cn1cc(NC(=O)c2ccco2)cn1)NC1CCc2ccccc21 (stereo unspecified),0,-3,-1,1
CCN1C(=O)S/C(=C/c2cc(C)n(-c3ccccn3)c2C)C1=O,0,10,69*,1
CC1CN2C(=O)Cc3c(S(=O)(=O)NCc4cccs4)ccc(c32)S1 (stereo unspecified),0,9,8,-1
Cc1nc2sccn2c1-c1csc(Nc2ccc(N(C)C)cc2)n1,0,10,55*,1
C=CCSC1=C(C#N)C(c2ccc(OCc3ccccc3)cc2)CC(=O)N1 (stereo unspecified),0,-10,33*,0
CC1(C)OC2C(COS(C)(=O)=O)OC(n3ncc(=O)[nH]c3=O)C2O1 (stereo unspecified),0,-2,-11,2
Cc1nc(-n2cccc2)sc1C(=O)N1CCN(Cc2csc(-c3ccccc3)n2)CC1,0,11,30,-2
Oc1c(C(c2cccs2)N2CCOCC2)ccc2cccnc12 (stereo unspecified),-1,61*,77*,2
O=C(Nc1ccccc1-c1nc2ccccc2[nH]1)C1CC1,0,4,38*,1
O=C(Nc1noc2ccccc12)c1ccccc1,0,-10,51*,-8
Nc1ccccc1C(=O)NCCc1ccccc1,0,-6,63*,-5
Cc1ccc(-n2ncc3c(SCC(N)=O)ncnc32)c(C)c1,0,11,-6,0
SMILES,FBW7 act,MITF primary,TEAD-YAP inh,GPR151 ag
CCOc1cccc2c1OC1(C)CC2NC(=O)N1c1cccc(F)c1 (stereo unspecified),4.4*,-5,11,3
COCCNCC(=O)Nc1ccc(C2CCCCC2)cc1,0,14,3,0
CCC(=O)Nc1ccc(OC)c(Cl)c1,0,3,3,0
O=C(Cc1ccc(Br)cc1)N1CCC(c2nc3ccncc3c(=O)[nH]2)C1 (stereo unspecified),2.3*,35,2,-2
CC(C)C(=O)NC(c1ccc(Cl)cc1)c1ccc2cccnc2c1O (stereo unspecified),-2,12,85*,1
COc1cc(C(=O)Nc2sc3c(c2C#N)CCN(C(C)=O)C3)cc(OC)c1OC,0,6,29,-1
COc1ccccc1N1CCN(c2ncc(C(=O)Nc3cc(OC)c(OC)c(OC)c3)c3ccccc23)CC1,0,8,56*,-1
Nc1c2ccccc2nc2ccccc12,1,21,74*,0
CC(=C\c1ccco1)/C=C1/SC(=S)N(CC(=O)O)C1=O,-1,54*,-5,0
CNC(=O)c1ccccc1Nc1cc(NC(=O)Cc2ccsc2)ncc1C(F)(F)F,0,-9,77*,0
Cc1nc2ccccn2c1C(=O)N/N=C/c1ccc(O)c(O)c1O,0,76*,8,0
O=C(NC1CC1)c1ccc(-c2nc(NCCCN3CCCC3=O)c3ncn(-c4ccsc4)c3n2)cc1,0,17,42*,1
CSc1ccc(-c2nc3cnccn3c2Nc2ccccc2)cc1,0,2,5,1
Cc1cccc(NC(=O)CSCCO)c1C,0,8,13,-1
CC(C)c1ccc(NC(=O)CN2C(=O)C3CC=CCC3C2=O)cc1 (stereo unspecified),0,8,3,1
COc1ccc(CN2CCN(C)CC2)cc1OCc1ccccc1,0,8,-14,0
O=S(=O)(Cc1ccc(Cl)cc1)Nc1ccc2c(c1)OCCO2,0,3,41*,0
COC(=O)C1CCN(Cc2ccc3c(c2)CN(C(=O)Cc2cccc(F)c2)CCO3)CC1,2.1*,18,6,-1
CN(C)C(=O)c1ccc2c(c1)CC(C(=O)Nc1ccc(-c3cn[nH]c3)cc1)CO2 (stereo unspecified),0,-2,10,-1
NC(=O)c1ncccc1Nc1ccnc(Nc2ccc(N3CCOCC3)cc2)c1,0,35,49*,0
O=C(Nc1ccccc1)N(Cc1nnc2n1CCCCC2)c1ccccc1,0,2,-4,0
Cc1ccc(-c2c(Nc3cccc(F)c3)c(=O)c2=O)cc1,0,9,50*,0
CC1CCN(c2nc3c(c(=O)[nH]2)CN(Cc2ccccc2O)CC3)CC1,0,-5,-1,0
Cc1cc2nc(-c3ccc(N)cc3O)oc2cc1C,0,7,31,0
Cc1cccc(NC(=O)Cc2ccc3c(c2)OCO3)n1,2,-3,-30,0
SMILES,FBW7 act,MITF primary,TEAD-YAP inh,GPR151 ag
Cc1cc(C)nc(N2CCC(N(Cc3cccnc3)C(=O)Cc3ccc(F)cc3)CC2)n1,0,-4,-5,2
C=CCn1c(SCC(=O)Nc2ccc3c(c2)OCCO3)nnc1-c1cccs1,0,10,51*,0
COc1ccc(Br)cc1CNC(=O)c1cc(-c2ccccc2O)on1,0,13,-3,-1
CCCCC(=O)NC(c1ccc(OC)c(OC)c1)c1cc([N+](=O)[O-])c2cccnc2c1O (stereo unspecified),0,51*,-8,2
CCOc1ccc(S(=O)(=O)n2cnc3ccccc32)cc1C,0,9,1,0
CCSCCOC(=O)C1=C(C)NC2=C(C(=O)CCC2)C1c1cccnc1 (stereo unspecified),0,4,5,-2
COc1ccc(-c2noc(CN(C)C(=O)Nc3cccc(C)c3)n2)cc1,0,2,5,0
CCN(CC)C(=O)C1CCCN(c2nc(Nc3ccccc3)c3ncn(-c4ccsc4)c3n2)C1 (stereo unspecified),0,11,33*,0
COCc1cc(C)c2c(N)c(C(=O)c3ccc(C)cc3C)sc2n1,3.7*,-28,-5,2
CC(=O)Nc1ccc(Nc2nc(Nc3nc4ccccc4n3C)nc3c2ncn3-c2ccccc2)cc1,0,-1,32*,1
COCCn1cc(C(=O)NCc2ccc(F)cc2)c2c3ccccc3n(C)c2c1=O,0,-9,15,1
